Compound activity as filed in PubChem.
A selection: hits, their analogues and other compounds. The true share with any hit is near 1.2%.
LmPK inh = inhibitors of Leishmania mexicana pyruvate kinase. AID 1721. purified LmPK, Kinase-Glo ATP luminescence, 1 h. 290,000 compounds, 0.37% hits. Potency, µM (highest dose often 57.5 µM), actives largely listed as inhibitors. Q27686
Target sequence (Q27686 whole entry, looked up): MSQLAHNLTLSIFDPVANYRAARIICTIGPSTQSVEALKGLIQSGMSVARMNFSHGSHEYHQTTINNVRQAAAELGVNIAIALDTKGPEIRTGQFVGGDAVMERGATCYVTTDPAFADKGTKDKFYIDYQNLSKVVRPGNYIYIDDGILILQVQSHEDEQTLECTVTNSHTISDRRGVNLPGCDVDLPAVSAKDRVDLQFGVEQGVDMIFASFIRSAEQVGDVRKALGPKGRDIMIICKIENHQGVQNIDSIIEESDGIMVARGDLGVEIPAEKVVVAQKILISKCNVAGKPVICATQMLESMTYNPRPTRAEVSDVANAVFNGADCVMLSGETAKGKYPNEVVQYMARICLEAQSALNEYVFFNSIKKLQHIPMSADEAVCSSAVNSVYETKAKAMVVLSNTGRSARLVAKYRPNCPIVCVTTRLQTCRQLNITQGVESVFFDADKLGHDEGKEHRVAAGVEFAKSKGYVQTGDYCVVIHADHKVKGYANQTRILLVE
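In 50 mM imidazole pH 7.2 with 7 mM MgCl2, LmPK (0.1 nM) turned over PEP (0.5 mM) and ADP (0.1 mM) for 1 h at room temperature. Luciferase read-out of ATP.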
AMA1 RON2 block = AMA1-RON2 (P. falciparum) interaction inhibition; AlphaScreen AMA1-biotinylated RON2 peptide binding; Potency, µM (doses to about 58.2 µM), most hits filed as inhibitors; 360,000 compounds, 0.2% hits; AID 720542; further: nearly all actives have a fitted effect of over 45% in size
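AMA1 (3D7) with his tag at 25 nM final met compounds first, then biotinylated RON2 peptide at 25 nM; detection used donor plus acceptor beads, 10 µg/mL apiece, read by AlphaScreen after 30 min at room temperature.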
NS1 inh = blocks influenza NS1 protein function; Potency, µM (highest dose often 46.1 µM); 270,000 compounds, 0.4% hits; AID 2326; calls by dose curve; further: actives are rising curves; nearly all actives have a fitted effect of over 50% in size
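Read-out: OD600 growth recovery of NS1-expressing budding yeast. Cells grown overnight at 30C in -URA glucose medium, washed, resuspended and diluted 1:100 in 2% galactose assay medium, pH 6.0. Same strain lacking NS1 served as positive control.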
FBPA Giardia inh = Giardia lamblia aldolase inhibition. purified Giardia FBPA. AID 2451. 290,000 compounds, 0.71% hits. A8B2U2. Potency, µM (doses to about 59.6 µM), most hits filed as inhibitors; further: nearly all actives have a fitted effect of over 55% in size
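40 nM FBPA preincubated 10 min at RT with compound (up to 57.5 uM final), then substrate plus GAPDH/TPI/NAD/arsenate coupling and diaphorase/resazurin added. Fluorescence read after 20 min at RT, 525/598 nm.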
TbPYK inhibitor = T. brucei pyruvate kinase inhibition | Q57TT1 | TbPYK enzyme, Kinase-Glo Plus ATP luminescence, 45 min | Potency, µM (top dose mostly 76.8 µM), actives largely listed as inhibitors | 410,000 compounds, 0.12% hits; further: nearly all actives have a fitted effect of over 50% in size
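TbPYK + substrate in 50 mM TEA pH 7.2, 100 mM KCl, 10 mM MgCl2, 0.05% BSA, 0.01% Tween-20; cpd pinned; ADP 130 uM final; 45 min RT; Kinase-Glo Plus 10 min; luminescence endpoint.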
Each line names hits and unclear results; the compound was inactive in the other large screens. Unless noted, the call rests on the fitted dose curve; in most records, active means well fitted curve in the direction sought with a large enough effect; inconclusive means small, poorly fitted or top-dose-only effect, or another doubt; inactive means no such curve, though single readings can be large; an effect the other way counts as inactive or inconclusive.

COc1ccc(N2CCN(c3oc(COc4ccccc4)nc3C#N)CC2)cc1	AMA1 RON2 block inconclusive
C=CCN1C(=O)CSC1=Nc1ccc(C(=O)O)cc1	none
CN(Cc1ccccc1)S(=O)(=O)c1ccc2[nH]c(=O)oc2c1	FBPA Giardia inh inconclusive
N#C/C(=C(/O)COC(=O)c1ccc(Cl)c(S(=O)(=O)N2CCOCC2)c1)c1nc2ccccc2[nH]1	NS1 inh inconclusive
CN(C)c1ccc(CNC(=O)CCn2c(=O)c3cccn3c3ccc(F)cc32)cc1	none (no result: LmPK inh, AMA1 RON2 block, NS1 inh, FBPA Giardia inh)
CC(C)NS(=O)(=O)c1ccc(OCC(=O)Nc2ccc3c(c2)OCO3)cc1	none (no result: NS1 inh)
CCOc1ccc(NC(=O)c2nn(C)cc2Br)cc1	LmPK inh 31.6µM
C=CCn1c(-c2cc(Cl)ccc2OC)n[nH]c1=S	LmPK inh 12.6µM, TbPYK inhibitor inconclusive
COc1ccc(N2CCN(c3oc(Cc4ccccc4)nc3C#N)CC2)cc1	AMA1 RON2 block 16.8µM
CN(C(=O)c1ccco1)c1nnc(C23CC4CC(CC(C4)C2)C3)s1	none
c1ccc(-c2cn3c4c(sc3n2)CCCC4)cc1	LmPK inh 14.1µM
CC(C)(C)C1CCc2c(sc3nc(SCC(=O)O)nc(N)c23)C1 (stereo unspecified)	LmPK inh 25.1µM, TbPYK inhibitor inconclusive
CCCCNC(=S)NCC(c1ccccc1)c1c[nH]c2ccccc12 (stereo unspecified)	none
Cc1nc(N=Nc2ccc(O)cc2)n[nH]1	LmPK inh 14.1µM
CN(C(=O)c1ccco1)c1nc2c(s1)CCCC2	LmPK inh 25.1µM
N#CC(=C(/N)Sc1ccccc1N)/C(C#N)=C(/N)Sc1ccccc1N	none (no result: LmPK inh, AMA1 RON2 block, NS1 inh, TbPYK inhibitor)
Cc1ccc(/C=C/C(=O)N2CCc3ccccc32)o1	LmPK inh inconclusive, TbPYK inhibitor 20µM
COc1ccc(N2CCN(c3oc(COc4ccc(Cl)cc4)nc3C#N)CC2)cc1	AMA1 RON2 block inconclusive
COc1ccc(Cl)cc1-c1n[nH]c(=S)n1C	TbPYK inhibitor inconclusive
Cc1ccc(NCc2n[nH]c(=S)n2-c2cccc(Cl)c2)cc1	LmPK inh inconclusive, TbPYK inhibitor 3.55µM (no result: NS1 inh)
O=C(Cn1c(=O)n(-c2cccc(Cl)c2)c(=O)c2sc3ccccc3c21)N1CCCC1	none (no result: LmPK inh, AMA1 RON2 block, NS1 inh, FBPA Giardia inh)
O=C(/C=C/c1ccco1)N1CCc2ccccc21	LmPK inh 7.94µM, AMA1 RON2 block inconclusive, TbPYK inhibitor inconclusive (no result: NS1 inh)
Cc1ccc(-n2c(CNc3ccc(C)c(Cl)c3)n[nH]c2=S)cc1	LmPK inh inconclusive, TbPYK inhibitor 4.47µM
CO[C@@H]1COC(=O)[C@H]2CCCN2C(=O)C/C=C\[C@@H](C)[C@H](OC)COC(=O)[C@H]2CCCN2C(=O)C/C=C\[C@H]1C	none (no result: LmPK inh, AMA1 RON2 block, NS1 inh, TbPYK inhibitor)
C=CCn1c(CCSCc2ccc(OC)c(C)c2)n[nH]c1=S	TbPYK inhibitor 7.94µM (no result: NS1 inh)
COc1ccc(Nc2nnc(SCC3CCCCO3)s2)cc1 (stereo unspecified)	none
CCc1nc2ccc(C(=O)Nc3ccc(OC)c(OC)c3)cn2c1N(C)Cc1ccc(N(C)C)cc1	AMA1 RON2 block 31.6µM (no result: LmPK inh, NS1 inh, FBPA Giardia inh)
Cc1cnc(CNc2ccnc(-c3cccnc3)n2)cn1	none (no result: LmPK inh, AMA1 RON2 block, NS1 inh, TbPYK inhibitor)
COc1cc2ccccc2cc1C(=O)N1CCN(c2nc3c(F)cc(F)cc3s2)CC1	none (no result: LmPK inh, AMA1 RON2 block, NS1 inh, FBPA Giardia inh)
COc1ccc(-n2nc3c(c2NC(=O)c2cc4ccccc4oc2=O)CS(=O)(=O)C3)cc1	NS1 inh 6.31µM (no result: LmPK inh, AMA1 RON2 block, FBPA Giardia inh, TbPYK inhibitor)
COc1ccc(N2CCN(c3oc(COc4ccc(Cl)cc4Cl)nc3C#N)CC2)cc1	AMA1 RON2 block 25.1µM, NS1 inh inconclusive
Cc1ccc(-n2c(CNc3cccc(Cl)c3)n[nH]c2=S)cc1	TbPYK inhibitor inconclusive (no result: NS1 inh)
CCC1=C2CC[C@H]3C(=O)NC(=O)[C@H]3[C@H]2[C@@]2(Cc3ccccc3)C(=NCC3CC3)OC(=O)N2C1=O	none (no result: LmPK inh, AMA1 RON2 block, NS1 inh, TbPYK inhibitor)
Cc1ccc(S(=O)(=O)c2cc3c(=O)n4ccccc4nc3n(Cc3ccco3)c2=N)cc1C	none
CCn1c(-c2cc(Cl)ccc2OC)n[nH]c1=S	LmPK inh inconclusive, TbPYK inhibitor 11.2µM
O=c1cc(O)nc(SCc2ccccc2)n1-c1ccccc1	NS1 inh inconclusive
